According to paper PMC5540273 (PLoS ONE, 2017):

test system: T1, ASK2; details: concentration: 1 μM, replicates: in singlicate; n = 1
T1 construct: gene MAP3K6
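Further: KINOMEscan kinase panel screen.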

| Compound | %Inh |
| --- | --- |
| CCC(=O)c1c(-c2ccccc2)c2cc(Cl)ccc2c(=O)n1Cc1cc(S(C)(=O)=O)n(CC(F)F)n1 | 0% |
| CCC(=O)c1c(-c2ccccc2)c2cc(Cl)ccc2c(=O)n1Cc1cc(S(C)(=O)=O)n(CC(N)=O)n1 | 0% |
| O=C(Nc1ccc2c(c1)OCO2)NC1CCN(c2ccnc(NCc3ccc(F)cc3)n2)CC1 [GSK1379859] | 0% |
| Cn1c(=O)c(F)c(Nc2ccc(I)cc2F)c2c(=O)n(OC[C@H](O)CO)cnc21 | 0% |
| Nc1nccc2scc(-c3ccc4c(c3)CCN4C(=O)Cc3ccccc3)c12 [GSK2576924] | 0% |
| C[C@@H]1CC[C@H](C(=O)NC2CCCCC2)CN1c1cc(-c2ccc3c(N)n[nH]c3c2)nc(N)n1 [GSK2291363] | 7% |
| O=C(NCCNc1ccnc(Nc2ccc(F)cc2)n1)Nc1ccc2c(c1)OCO2 [GSK1379882] | 0% |
| CCS(=O)c1ccc(-c2coc3ccc(-c4nnc(C)o4)cc23)cc1 (stereo not shown) | 0% |
| Cc1cccc(-c2cc(-c3c[nH]nc3-c3ccccn3)ccn2)c1 [GW679395] | 0% |
| CN1C(=O)C(Nc2ccccc2)=C(c2ccccc2)C1=O [SB-300079] | 0% |
| COc1cccc(-n2cnc3c(N)ncnc32)c1 [SKF-97416] | 35% |
| COc1ccc(CNC(=O)NC2CCN(c3ccnc(Nc4ccc(F)cc4)n3)C2)cc1 (stereo not shown) [GSK1379706] | 0% |
| Nc1n[nH]c2nnc(-c3ccccc3)c(-c3ccccc3)c12 [GW554060] | 4% |
| Cc1nnc(-c2ccc3ncn(-c4ccc(S(C)=O)cc4)c3c2)o1 (stereo not shown) | 0% |
| CCn1c(-c2nonc2N)nc2ccccc21 [SB-693162/GW549034] | 2% |
| O=C(Nc1n[nH]c2cc(-c3ccccc3F)ccc12)C1CC1 [SB-733371] | 0% |
| CC(C)(C)c1ccc(C(=O)Nc2cn3cc(-c4ccccc4)ccc3n2)cc1 | 0% |
| Nc1ncnc2c1ncn2-c1cccc2ccccc12 [SKF-97184] | 0% |
| CCCC(=O)Nc1n[nH]c2ncc(-c3cccc4ccccc34)cc12 [SB-642057] | 9% |

| Compound | %Inh |
| --- | --- |
| Cc1cccc(-c2nc(Nc3ccc4c(cnn4C)c3)c3ccccc3n2)n1 [GW876731] | 10% |
| COC(=O)c1c(-c2ccccc2)c2cc(Br)ccc2c(=O)n1Cc1ccc(NC(=O)CCC(=O)O)cc1 | 0% |
| O=C1NC(=O)C(c2ccccc2)=C1Nc1cccc(O)c1 [SB-390534] | 4% |
| CCCNC(=O)Nc1ccc(Oc2ncnc3ccn(C)c23)cc1 | 1% |
| COc1cc2nccc(Nc3cccc(Oc4ccccc4)c3)c2cc1OC.Cl [GW284543] | 0% |
| COc1cc2ncn(-c3cc(OCCCc4ccccc4)c(C(N)=O)s3)c2cc1OC [GSK205189] | 0% |
| CCn1c(-c2ccoc2)nc2cnccc21 [SB-733887] | 5% |
| COc1ccc(-c2coc3ccc(-c4nnc(SCc5cccc(C#N)c5)o4)cc23)cc1 | 6% |
| COC(=O)c1c(-c2ccccc2)c2cc(C)ccc2c(=O)n1Cc1ccccc1 | 0% |
| CCc1nc(-c2cccc(C)c2)c(-c2ccncc2)s1 | 0% |
| Cc1ccc(Oc2ccc(Nc3ncnc4cc[nH]c34)cc2C)cn1 | 0% |
| COc1cccc(C2=C(N(C)c3ccccc3)C(=O)NC2=O)c1 [SB-334865] | 0% |
| COc1ccc(-n2cnc3c(N)ncnc32)cc1 [SKF-97236] | 0% |
| Cc1c(Cn2c(C)nn3c(=O)cc(N4CCO[C@H](C)C4)nc23)cccc1C(F)(F)F [GSK2373690] | 15% |
| COc1cc(Nc2nccc(N3CCC(NC(=O)C(C)c4ccc(Cl)cc4)C3)n2)cc(OC)c1OC (stereo not shown) [GSK1379757] | 0% |
| COc1cc2ncn(-c3cc(OCc4ccc(S(C)(=O)=O)cc4)c(C(N)=O)s3)c2cc1OC [GW869979] | 37% |
| Cc1nnc(-c2ccc(C)c(-c3ccc(C(=O)O)cc3)c2)o1 [GW608005] | 0% |
| COc1ccc(-c2cc3c(C)nc(N)nc3n([C@H]3CC[C@H](O)CC3)c2=O)cn1 | 0% |
